# From PubChem BioAssay
# Rows were chosen to be rich in hits. Some 7.3% of all compounds tested hit in one or more screens of this group.
# Gal4-VP16 FLuc – inhibits Gal4-VP16 luciferase reporter, ROR gamma counter-screen; actives 3.5% (n = 310,000); AID 2546; Potency, µM (series often up to 53.6 µM), for inactives: at the highest dose activity, negative = inhibition, hits mostly inhibitors; Drosophila S2 Gal4-VP16 UAS-luciferase, luminescence, 20 h;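 note: Gal4-VP16 expression switched on by copper sulfate through the metallothionein promoter; potency is the fitted concentration of half-maximal effect; % is set by controls: 0 for no effect and ±100 for the full control effect; nearly all actives have a fitted effect of over 50% in size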
# Tau FP inhib – blocks human tau fibril formation measured by polarization; K18 P301L tau heparin fibrillization, Alexa594 FP, 6 h; P10636; Potency, µM (doses to about 57.7 µM), inactives show at the top dose activity, negative = inhibition, most hits filed as inhibitors; actives 0.39% (n = 280,000); note: potency is the fitted concentration of half-maximal effect; % is set by controls: 0 for no effect and ±100 for the full control effect; nearly all actives have a fitted effect of over 55% in size
#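 Heparin (20 uM) drove fibril formation of recombinant tau K18 P301L, 15 uM unlabeled with 0.24 uM Alexa 594 label, for 6 hr at 37 C in 100 mM sodium acetate pH 7. Fluorescence polarization (555/632 nm) read 1 hr after 30 uM ThT.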
# Tau fluor cs – counter-screen for tau fibril formation inhibitors; tau K18 P301L Alexa594 fluorescence, heparin fibrillization; Potency, µM (doses to about 57.7 µM), without a hit: top-dose activity change, negative = decrease; actives 0.93% (n = 280,000); AID 1463; note: potency is the fitted concentration of half-maximal effect; % is set by controls: 0 for no effect and ±100 for the full control effect; nearly all actives have a fitted effect of over 55% in size
#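 Human tau K18 P301L (15 uM unlabeled, 0.24 uM Alexa 594-labeled) in 100 mM sodium acetate pH 7 with 20 uM heparin, 6 hr at 37 C. ThT 30 uM added, 1 hr ambient; Alexa 594 FP and total fluorescence read at 555/632 nm.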
# RORg inh – blocks mouse ROR gamma transcriptional activity; Drosophila S2 Gal4-RORgamma UAS-luciferase reporter, 20 h; Potency, µM (titrated, usually from 53.6 µM), for the others: top-dose activity change, negative = inhibition, most hits filed as inhibitors; actives 5.4% (n = 310,000); P51450; note: potency is the fitted concentration of half-maximal effect; % is set by controls: 0 for no effect and ±100 for the full control effect; nearly all actives have a fitted effect of over 60% in size
# Target sequence (P51450 whole entry, looked up, the tested form may be a part): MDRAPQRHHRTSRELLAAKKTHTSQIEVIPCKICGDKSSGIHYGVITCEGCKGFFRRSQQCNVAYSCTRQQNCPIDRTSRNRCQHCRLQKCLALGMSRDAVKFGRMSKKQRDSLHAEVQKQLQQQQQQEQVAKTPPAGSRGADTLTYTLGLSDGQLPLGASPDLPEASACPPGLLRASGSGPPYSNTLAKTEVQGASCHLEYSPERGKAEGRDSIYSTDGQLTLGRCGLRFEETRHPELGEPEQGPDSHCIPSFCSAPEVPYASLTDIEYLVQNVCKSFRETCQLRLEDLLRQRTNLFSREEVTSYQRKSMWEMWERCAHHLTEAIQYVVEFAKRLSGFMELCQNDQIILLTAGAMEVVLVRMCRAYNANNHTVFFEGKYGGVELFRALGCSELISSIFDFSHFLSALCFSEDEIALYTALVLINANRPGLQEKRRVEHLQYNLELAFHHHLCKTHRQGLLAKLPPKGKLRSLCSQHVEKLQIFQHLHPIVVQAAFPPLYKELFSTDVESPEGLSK
#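 Luminescence from a UAS-regulated Photinus luciferase reporter in stably transfected Drosophila Schneider cells is measured; decreased signal marks ROR gamma inhibition. Fusion expression is induced by 700 uM copper sulfate for 20 hr.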
# Tau ThT inhib – inhibitors of human tau fibril formation, thioflavin T binding. Potency, µM (top dose mostly 57.4 µM), without a hit: at the highest dose activity, negative = inhibition, actives largely listed as inhibitors. actives 2.1% (n = 270,000). recombinant tau K18 P301L, heparin-induced fibrillization, ThT fluorescence. P10636; note: potency is the fitted concentration of half-maximal effect; % is set by controls: 0 for no effect and ±100 for the full control effect; nearly all actives have a fitted effect of over 55% in size
#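 Recombinant human tau K18 fragment […] carrying P301L, 15 uM unlabeled plus 0.24 uM Alexa 594-labeled, was fibrillized with 20 uM heparin in 100 mM sodium acetate pH 7 for 6 hr at 37 C; 30 uM ThT fluorescence read after 1 hr.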
# Tau TEM fibril – Inhibits tau K18 fibrillization by TEM grading; shares compounds with Tau ThT inhib; fibril grade (0 = clumped fibrils, 4 = only tiny pieces) (test concentration not listed); recombinant tau K18 P301L fibrillization, TEM grading; hits give high values; actives 70% (n = 45);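 active = compounds whose electron micrographs showed tau fibrils broken into shorter filaments or fragments, graded high on fibril breakup; inconclusive = micrographs gave an unclear fibril picture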
# tau sediment – inhibitors of human tau fibrillization, sedimentation test. actives 50% (n = 110). shares compounds with Tau ThT inhib. recombinant tau K18 P301L (four-repeat tau fragment), sedimentation SDS-PAGE densitometry. AID 1720. inhibition, % at 100 µM; in the data active = inhibition above about 40%; inconclusive = no clear call, values can overlap the other calls; inactive = below about 18%
# Numbers without * were called inactive; ? = inconclusive; / = no result given. Unless noted, calls come from the whole dose curve; as a rule, active = well fitted curve in the direction sought with a large enough effect; inconclusive = small, poorly fitted or top-dose-only effect, or another doubt; inactive = no such curve, though single readings can be large; an effect the other way counts as inactive or inconclusive.
SMILES,Gal4-VP16 FLuc,Tau FP inhib,Tau fluor cs,RORg inh,Tau ThT inhib,tau sediment,others
Cc1c(NC(=S)N/N=C/c2cccc(O)c2)c(=O)n(-c2ccccc2)n1C,0%,3%,-3%,-27%,-5%,/,
Nc1scc2c(C(=O)O)nn(-c3ccccc3)c(=O)c12,/,/,/,/,/,84*,
Cc1[nH]c(=O)c(C#N)cc1-c1ccncc1,-3%,-1%,3%,0%,-2%,7,
CN(c1ccccc1)S(=O)(=O)c1nnc(NC(=O)C2CCCCC2)s1,4%,?,?,-12%,2.5µM*,80*,Tau TEM fibril=3*
COc1ccccc1NC(=O)c1cc([N+](=O)[O-])ccc1N1CCOCC1,1%,/,/,-2%,/,/,
COCCn1ccc2c(OCC(=O)Nc3ccccc3F)cccc2c1=O,/,-1%,7%,/,3%,/,
O=C(O)CC1S/C(=N/N=C/c2ccc(-c3ccc(Cl)cc3[N+](=O)[O-])o2)NC1=O (configuration not stated),18%,1.6µM*,?,10%,1µM*,74*,Tau TEM fibril=3*
Cc1ccc(C(=O)Nc2nc(=O)n(C(=O)CC(C)C)s2)cc1,3%,?,-12%,2%,?,12,
O=C(NCC1CCCO1)C(=O)N/N=C\c1ccc2c(c1)OCO2 (configuration not stated),-1%,/,/,-5%,/,/,
Nc1scc2c(C(=O)NCc3ccccc3)nn(-c3ccccc3)c(=O)c12,/,/,/,/,/,54*,
Cc1ccc(/C=C/C(=O)c2ccccc2O)cc1,3%,12%,-20%,-20%,?,/,
